40 compounds from PubChem BioAssay (Tox21) can be followed below.

Inconclusive results are not listed. Where a call stands in place of a potency, no number is given. Active and inactive are the calls of the source. The call rests on the fitted dose curve; in most records, active means well fitted cell-killing curve with a large enough effect in the repeat runs; inconclusive means weak or mixed curves, or effect the other way; inactive means no such curve, though single readings can be large or run the other way.
Potency means the concentration at half of the fitted maximal effect.

This assay is described as follows: qHTS assay to identify small molecule antagonists of the retinoid-related orphan receptor gamma (ROR-gamma) signaling pathway - cell viability counter screen (AID 1159520). Further: nearly all actives have a fitted effect of over 50% in size. To be noted: Tet-on RORgamma CHO cells viability, ATP luminescence, 16 h; series mostly up to 92.4 µM. An excerpt:
U.S. Tox21 Program National Center for Advancing Translational Sciences [NCATS] NIH Chemical Genomics Center [NCGC] U.S. Environmental Protection Agency [EPA] National Institutes of Environmental Health Sciences [NIEHS] National Toxicology Program [NTP] U.S. Food and Drug Administration [FDA] Tox21 Assay Overview: Nuclear steroid hormone receptors are involved in many biological processes including inflammatory responses, cell proliferation, and apoptosis. Environmental factors or compounds disrupting these nuclear receptor pathways and gene expression may promote susceptibility to immunotoxicants and autoimmune diseases. One important group of these expression factors are the retinoid-related orphan receptors. To assess compounds that may interfere with the retinoid-related orphan receptor gamma (ROR-gamma) transcription factor, a cell-based luciferase assay was used. The CHO cell-based assay utilizes a TET-inducible ROR expression factor and ROR response element-LUC reporter gene. Reporter gene activity was induced using Doxycycline Hyclate and measured after 16 hr incubation. Tet-on ROR gamma CHO cells were used to screen against the Tox21 10K compound library for cytotoxicity by measuring the viability of the cells based on the quantitation of the ATP.
Tox21 Assay Protocol Summary: Tet-on ROR gamma CHO cells were dispensed at 1,000 cells in 4 uL of culture medium per well into white wall/solid bottom 1536-well plates using a Multidrop Combi (Thermo Scientific, Waltham, MA) dispenser. Following incubation at 37 C and 5% CO2 for 4 hr, 23 nL of compounds dissolved in DMSO, positive controls or DMSO only were transferred by a Pintool station (Kalypsys, San Diego, CA) and after 2 hr incubation at 37 C, one ul of 1 uM (final concentration) of Doxycycline Hyclate was added to all the wells by using a Flying Reagent Dispenser (FRD) (Aurora Discovery, San Diego, CA). After 16 hr incubation at 37 C and 5% CO2, 5 uL of CellTiter-Glo reagent (Promega Corporation, Madison, WI) was added to each assay plate using FRD. After 30 min incubation at room temperature, luminescence was quantified on a ViewLux plate reader (Perkin Elmer, Waltham, MA).
In general terms: Quantitative high-throughput screening tests each substance at several concentrations.
As to `FC(F)(F)c1cccc(Cl)c1`, the Potency result is “inactive”.
Same read-out and setting: then `CCC(C)[O-].CCC(C)[O-].CCOC(=O)/C=C(/C)[O-].[Al+3]`, with “inactive”; and `C=Cc1cccc(C)c1`, with “inactive”.
Consider `C[C@@H](O)[C@H](N)C(=O)O`, for which the activity, negative = cytotoxicity was -0.243% [at 19 µM] (inactive).
Consider `CC(=O)OCC=C(C)C`, for which the Potency entry was “inactive”.
Same read-out and setting: in the case of `CCOC(=O)c1ccc(C2CCC(NC[C@H](O)COc3ccc(O)c(NS(C)(=O)=O)c3)CC2)cc1` (stereo not given in full) it was “inactive”.
The same measure, in the same setting: in the case of `O=C(O)c1ccc2cc(C(=O)O)ccc2c1` it was “inactive”; in that of `OCCN1CCN(CCCN2c3ccccc3Sc3ccc(C(F)(F)F)cc32)CC1`, “inactive”; in that of `CC[N+](CC)(CC)CCOc1ccc(/C=C/c2ccccc2)cc1`, “inactive”.
As to `CCOC(=O)NNc1ccc(N(CC)CC(C)O)nn1` (stereo not given), the Potency entry was “inactive”.
The same measure, in the same setting: in the case of `Nc1ccc(Oc2ccc(Cl)cc2)cc1` it was “inactive”; in that of `CC[N+](CC)(CC)CCOC(=O)C(C1CCCC1)C1CCCC1`, “inactive”.
On the same count and under the same terms, then `O=C(/C=C/c1ccccc1)OC/C=C/c1ccccc1`, with 54.5 µM (active); and `CN(C)CCN1CCN(c2cccc(Cl)c2)C1=O`, with “inactive”.
Take `Clc1ccnc(Cl)n1`: the Potency result was “inactive”.
Same read-out and setting: then `COc1cc(/C=C/c2ccccc2)oc(=O)c1`, with “inactive”.
Same read-out and setting: in the case of `CC(C)=CCNc1ncnc2c1ncn2[C@@H]1O[C@H](CO)[C@@H](O)[C@H]1O` it was 10.6 µM (active); in that of `CCCCCCCCCCCCCC[N+](C)(C)Cc1ccccc1`, 69.6 µM (active).
On to `O=C(O)O`, for which the activity, negative = cytotoxicity is 0.616% [at 8.39 µM] (inactive).
For the compound `CCOC(=O)Cn1cccc1-c1nc(-c2ccc(OC)cc2)c(-c2ccc(OC)cc2)s1`, the Potency entry is “inactive”.
On to `CC/C=C\CCCCCO`, for which the Potency result was “inactive”.
The same measure, in the same setting: then `Clc1sc(Cl)c(Cl)c1Cl`, with “inactive”; and `Cc1cccc(C)c1NC(=O)c1ccc(N)cc1`, with “inactive”; and `CCCCCCCCCCOC(=O)c1ccccc1C(=O)OCCCCCCCC`, with “inactive”.
Still for that read-out and setting: then `Cc1cccc2cccnc12`, with “inactive”; and `Cc1cc(C)c(/C=C2\C(=O)Nc3ccccc32)[nH]1`, with “inactive”.
On the same count and under the same terms, then `O=C(O)c1cc(O)c2ccccc2c1O`, with 17.2 µM (active).
Regarding `CCCCC/C=C\C/C=C\CCCCCCCC(=O)O`, the Potency entry was “inactive”.
Still for that read-out and setting: then `OC[C@H]1O[C@H](O[C@H]2O[C@H](CO)[C@@H](O)[C@H](O)[C@H]2O)[C@H](O)[C@@H](O)[C@@H]1O`, with “inactive”; and `OC[C@@H](O)[C@@H](O)CO`, with “inactive”; and `Cc1ccc(C(C)C)cc2c(C)ccc1-2`, with “inactive”.
With `CCCC(=O)OC(C)(C)Cc1ccccc1`, the Potency entry is “inactive”.
For `Cc1c(C)c([N+](=O)[O-])c(C(C)(C)C)c([N+](=O)[O-])c1C`, the Potency entry is “inactive”.
On the same count and under the same terms, in the case of `CC1(C)CCC[C@]2(C)[C@H]3CCO[C@]3(C)CC[C@@H]12` it was “inactive”; in that of `Cc1ccc(-c2ccccc2)cc1`, “inactive”.
Same read-out and setting: in the case of `C=CCCC(=O)/C=C/C1C(C)=CCCC1(C)C` (stereo not given) it was “inactive”; in that of `COC(=O)c1ccccc1C`, “inactive”.
The same measure, in the same setting: then `O=C(/C=C/c1ccc(O)c(O)c1)O[C@@H](C(=O)O)[C@@H](OC(=O)/C=C/c1ccc(O)c(O)c1)C(=O)O`, with “inactive”.
Consider `CC(=O)c1ccc(C(C)=O)cc1`, for which the Potency entry was “inactive”.
On the same count and under the same terms, then `Cc1cccc(C(=O)O)c1O`, with “inactive”.
